BJeLR lethal: kills HRASV12-expressing BJeLR cells; inhibition, % (concentration not given with the values); BJeLR (HRASV12) viability, CellTiter-Glo ATP luminescence, 48 h; 300,000 compounds, 0.17% hits; in the data active means inhibition above about 50%
PfHsp40 yeast: restores yeast growth despite PfHsp40 toxicity. S. cerevisiae expressing PfHsp40, growth rescue, ATP luminescence. growth rescue, % at 12.5 µM. 340,000 compounds, 0.68% hits; in the data active means growth rescue above about 28%, passing the limit was not always enough;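 further: yeast W303a lacking pdr1 and pdr3 grown in galactose medium; growth measured after three days at 30 °C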
RN4220 kill: kills Staphylococcus aureus RN4220 | S. aureus RN4220 growth, OD600, 16 h | inhibition, % (no concentration beside the values) | 330,000 compounds, 0.33% hits; in the data active means inhibition above about 85%
PrP UTR inh: suppresses PrP 5' UTR mRNA reporter expression; cell-based PrP 5' UTR mRNA reporter, plate reader; inhibition, % (test concentration not listed); 340,000 compounds, 0.35% hits; AID 488862; in the data active means inhibition above about 52%
Yp Topo-I inh: inhibitors of Yersinia pestis topoisomerase I; Y. pestis Topo-I cleavage product accumulation, plate reader; activity, % at 10 µM; 360,000 compounds, 0.064% hits; AID 504884; in the data active means activity above about 50%, passing the limit was not always enough
ugtP null kill: compounds lethal to S. aureus RN4220 ugtP deletion mutant. OD600 growth, 16 h. growth inhibition, % (test concentration not listed). 330,000 compounds, 0.54% hits; in the data active means growth inhibition above about 68%
A number is an active result; 0 = inactive; ? = inconclusive; - = not tested or not shown. The list is not random: actives were taken first. Their share in the collection is about 1.4%.

SMILES	BJeLR lethal	PfHsp40 yeast	RN4220 kill	PrP UTR inh	Yp Topo-I inh	ugtP null kill
CC1CC(C)CN(S(=O)(=O)c2ccc(C(=O)Nc3nnc(-c4cccs4)o3)cc2)C1 (stereo not drawn)	0	0	100	0	0	100
CNC(CC(C)C)C(=O)NC1C(=O)NC(CC(N)=O)C(=O)NC2C(=O)NC3C(=O)NC(C(=O)NC(C(=O)O)c4cc(O)cc(O)c4-c4cc3ccc4O)C(O)c3ccc(c(Cl)c3)Oc3cc2cc(c3OC2OC(CO)C(O)C(O)C2OC2C[C@](C)(N)C(O)C(C)O2)Oc2ccc(cc2Cl)C1O (stereo partly drawn)	-	0	101	0	0	100
CCc1ccccc1NC(=O)C1CCCN1S(=O)(=O)c1ccc2c(c1)n(C)c(=O)c(=O)n2C (stereo not drawn)	0	0	0	0	0	0
Cn1c(-c2ccccc2F)cc2onc(-c3ccccc3)c2c1=O	-	0	0	0	0	0
CCCC(CNC(CNC)C(C)CC)NCC1CCC(C(C)(C)C)CC1 (stereo not drawn)	-	-	0	-	-	0
CC(C)CC(NC(=O)c1nc[nH]c1C(=O)NC1CCN(C(=O)OC(C)(C)C)CC1)C(=O)OC(C)(C)C (stereo not drawn)	-	-	0	-	-	0
CCOC(=O)CCc1ccc(NC(=O)/C=C/c2ccc([N+](=O)[O-])o2)cc1	-	0	-	0	0	-
CC(=O)c1sc2c(c1OC(=O)c1ccc(Cl)cc1)c(=O)n(-c1ccccc1)c(=S)n2-c1ccccc1	-	0	-	0	0	-
CCn1nc(C)c(Br)c1C(=O)Sc1ccccc1Cl	0	0	0	0	0	87
COC(=O)C1=C(c2ccc(C(C)=O)cc2)CC2CCC1N2C(=O)NCCO (stereo not drawn)	-	-	0	-	-	0
CC(C)CSc1n[nH]c(=S)s1	0	213.0	0	0	0	0
C=C(C)C(=O)Oc1ccc(N=Nc2ccc(C)cc2)ccc1=O	-	-	0	-	0	100
CCOc1ccccc1Nc1nc(-c2sc(NC(=O)c3ccc([N+](=O)[O-])cc3)nc2C)cs1	77.5	-	-	-	-	-
O=C(N/N=C/c1c(O)n(Cc2ccc(F)cc2)c(=O)[nH]c1=O)c1ccccc1O	0	55.4	0	0	0	0
C=CCN1CCc2c(cc(O)c(O)c2Cl)C(c2ccccc2)C1 (stereo not drawn)	0	46.4	0	0	0	0
O=S1(=O)CCN(C2CCCCCC2)CC1	-	-	-	-	0	-
COC(=O)C1=C(C(=O)OC)C2N(C)c3ccc(OC)cc3[C@@]23CC(C(=O)OC)N(C(=O)NC2CCCCC2)C3=N1 (stereo partly drawn)	-	-	0	-	-	0
COC(=O)c1ccc(C23CC4(C2)C(CN(Cc2ccc(-c5ccccc5)cc2)C4c2ccccc2)C3c2ccccc2)cc1 (stereo not drawn)	-	-	0	-	-	0
Cc1ccc(NC(=O)c2cc3ccccc3o2)cc1S(=O)(=O)N(C)C	-	0	0	0	0	0
CCCOc1ccc(CSc2n[nH]c(C)n2)cc1	0	0	-	0	0	-
CN1/C(=C/c2cccc[n+]2C)Sc2ccccc21	0	0	0	0	0	0
Cc1cccc(N2CCN(C(=O)c3ccc(CS(=O)Cc4cccc(Cl)c4)o3)CC2)c1C (stereo not drawn)	0	0	0	0	0	90
COc1ccc(C(C)NC(=O)CCc2ccccc2)cc1 (stereo not drawn)	0	0	0	0	0	0
Cc1ccc(CNC(=O)COC(=O)c2ccc(Cl)c(N)c2)cc1	0	0	0	0	0	0
CC(=O)Nc1ccc([As](=O)(O)c2ccc([N+](=O)[O-])cc2)cc1	0	0	0	0	0	0
SMILES	BJeLR lethal	PfHsp40 yeast	RN4220 kill	PrP UTR inh	Yp Topo-I inh	ugtP null kill
COC(=O)CCC(=O)Nc1sc(C)c(C)c1C(N)=O	0	0	0	0	0	0
O=C1C=CC(=O)C2C1C1(Cl)C(Cl)=C(Cl)C2(Cl)C1(Cl)Cl (stereo not drawn)	-	54	88	0	0	97
O=C(/C=C/c1cccc(Cl)c1)c1ccc([N+](=O)[O-])o1	107.4	0	-	0	0	-
O=C([O-])c1cc(-c2ccccc2)cc(-c2ccccc2)[n+]1CCc1ccc(Cl)cc1	-	0	88	0	0	100
COc1ccc(-n2c(SCc3cccnc3)nc3c(c2=O)SCC3)cc1OC	0	0	0	0	0	0
Cc1ccc(-c2csc(NC(=O)C3=COCCO3)n2)cc1	0	0	0	0	0	0
NC(=O)CNC(=O)C1CC2(CC(c3ccccc3)=NO2)CN1C(=O)c1ccc(Br)cc1 (stereo not drawn)	-	-	0	-	-	0
Cc1ccc(C(=O)c2sc3c(c2N)c(=O)[nH]c(=O)n3CCc2ccccc2)cc1	0	0	0	0	160	0
CC(C)(C)OC(=O)N1CCC(NC(=O)c2[nH]cnc2C(=O)NC(Cc2ccccc2)C(=O)OCc2ccccc2)CC1 (stereo not drawn)	-	-	0	-	-	0
CCCCn1c(=O)c(C(=O)N/N=C/c2ccc(F)cc2)c(O)c2ccccc21	0	-	-	-	-	-
CCOC(=O)c1cn(C2CC2)c2c(F)c(F)c(F)cc2c1=O	0	0	0	0	0	0
O=S(=O)(CCSc1nc2ccccc2o1)c1nc2ccccc2s1	0	0	0	0	0	0
O=C(Nc1cccc(-c2csc(Nc3ccc(Cl)cc3)n2)c1)c1cccc(C(F)(F)F)c1	0	?	88.9	0	0	0
CC(=O)[C@H]1[C@H](CCc2ccccc2)NC(=O)N(Cc2ccccc2)[C@@H]1C	0	0	-	0	0	-
CC(C)(C)c1cnnn1-c1ccc(C(=O)CCl)cc1	0	0	96	0	0	98
CC(C)(C)C1C=C(C(=O)O)OC(OCc2ccc(CO)cc2)C1 (stereo not drawn)	-	-	0	-	-	0
C#CCOCCOCCOCCNc1nc(N2CCN(C(=O)C(CCCCN)n3cc(C(N)CO)nn3)CC2)nc(N2CCN(C(=O)C(Cc3ccc(O)cc3)n3cc(C(N)C(C)CC)nn3)CC2)n1 (stereo not drawn)	-	-	0	-	-	0
N#Cc1ccc(-c2nc3cc(Cl)ccc3c(=O)n2O)cc1	0	136	0	0	0	0
Cc1c(OCC(=O)C(C)(C)C)ccc2c(-c3ccccc3)cc(=O)oc12	0	0	0	0	51	0
CC(C)NC(=O)N(C)CC1Oc2c(NC(=O)C3CC3)cccc2C(=O)N(C(C)CO)CC1C (stereo not drawn)	-	-	0	-	-	0
NC(=O)COC(=O)c1ccc(S(=O)(=O)N2CCCCCC2)cc1	0	0	0	0	0	0
C[C@@]12C(=O)N(Cc3ccco3)CC(=O)N1C1c3ccccc3OCC1C2c1ccccc1 (stereo partly drawn)	-	-	0	-	-	0
COc1ccc2c(c1)N(C)/C(=C/c1cccc[n+]1C)S2	0	0	0	0	0	90
CN1C(=O)C2C(C1=O)C(c1ccc(Br)cc1)N1C(=O)c3ccccc3NC(=O)C21 (stereo not drawn)	-	-	0	-	-	0
Cc1ccc2c(c1)N(C)/C(=C/c1cccc[n+]1C)S2	0	0	0	0	0	101
Cc1nn(-c2cc(C)c3ccccc3n2)c2c1C1C(C2)C1(C)C (stereo not drawn)	0	0	0	0	0	83
COc1ccc(-c2ccnc(SCC(=O)N3CCN(c4ccccc4)CC3)n2)cc1	0	105	0	0	0	0

Screening data deposited in PubChem BioAssay by several laboratories.
